Data on 20 molecules can be found in PubChem BioAssay (EPA / NIEHS).

Inconclusive results are not listed. A structure can be active in one record and inactive in another. Calls of active or inactive are those of the source. The calls were made as follows: active = hit-call score of the fitted dose curve at least 0.9, where 1 is the maximum; inconclusive = response in the unintended direction; inactive = score below 0.9.

Assay [1] in a line: TOX21_p53_BLA_p4_viability: Viability Assessment in the Tox21 HCT-116 p53 Agonism Beta-lactamase Assay, Phase 4 (AID 2283597).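 Also: hits lower the luminescence signal meaning cytotoxicity.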 An outline of the steps:
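Cytotoxicity as reduced cellular ATP (CellTiter-Glo luminescence, 30 min room temperature), measured in the same wells following the CCF4 FRET p53 reading. Human HCT-116 cells received compounds in DMSO (217-fold dilution) for 16 h.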

Assay [2] addresses Cellular tumor antigen p53 (Homo sapiens) (UniProt P04637). Briefly: TOX21_p53_BLA_p5_ratio: Tox21 HCT-116 p53 Agonism Beta-lactamase Assay, Ratio, Phase 5 (AID 2283599). An outline of the steps:
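Beta-lactamase reporter ratio (blue 460 nm over green 530 nm, 405 nm excitation) after 2 h CCF4-AM loading, in HCT-116 cells exposed 16 h at 37 C to compounds pinned at 217-fold dilution. Increases relative to DMSO baseline scored.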

Assay [3] in a line: TOX21_p53_BLA_p5_viability: Viability Assessment in the Tox21 HCT-116 p53 Agonism Beta-lactamase Assay, Phase 5 (AID 2283600). An outline of the steps: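 Viability came from CellTiter-Glo ATP luminescence, read after 30 min at room temperature. Before this, HCT-116 p53-bla cells (4000/well) had 16 hours of compound exposure at 37C, with DMSO stocks diluted 217-fold on transfer.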

Assay [4] has as its target Cellular tumor antigen p53 (Homo sapiens) (UniProt P04637). In words: TOX21_p53_BLA_p4_ratio: Tox21 HCT-116 p53 Agonism Beta-lactamase Assay, Ratio, Phase 4 (AID 2283601). An outline of the steps:
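Signal is the blue/green (460nm/530nm) ratio of cleaved versus uncleaved CCF4-AM substrate, read after 2 h substrate loading. Cells were HCT116 carrying the p53-responsive beta-lactamase reporter, dosed 16 h at 37C, 5% CO2; CellTiter-Glo measured in parallel.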

Assay [5] can be described thus: Tanguay_ZF_120hpf_MORT_legacy: (Legacy) Oregon State University Tanguay Lab 120 Hour Post-fertilization zebrafish Assay for Mortality (AID 2283633). An outline of the steps: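 Static waterborne exposure from 6 to 120 hpf at 28C of single dechorionated wild-type (5D) embryos per well, 0.64% DMSO final. Death recorded present/absent by brightfield at 24 and 120 hpf.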

Assay [6] can be described thus: Tanguay_ZF_120hpf_YSE_legacy: (Legacy) Oregon State University Tanguay Lab 120 Hour Post-fertilization zebrafish Assay for Yolk Sac Edema (AID 2283634).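 As to AC50: actives raise the incidence of yolk sac edema above the DMSO baseline.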 An outline of the steps:
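Presence or absence of yolk sac edema was recorded at 120 hpf in surviving larvae. These were wild-type Tropical 5D embryos, chorion removed at 4 hpf, held in static exposure at 28C from 6 hpf with 0.64% DMSO vehicle.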

The nature of assay [7]: Tanguay_ZF_120hpf_AXIS_legacy: (Legacy) Oregon State University Tanguay Lab 120 Hour Post-fertilization zebrafish Assay for Body Axis Malformation (AID 2283635).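 As to AC50: potency for an increased fraction of larvae scored with body axis malformation.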 An outline of the steps:
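Binary scoring of axis defects at 120 hpf under brightfield, fitted positive versus DMSO. Tropical 5D embryos, chorion removed by pronase at 4 hpf, were singly exposed in sealed, dark plates at 28C from 6 hpf; DMSO 0.64% final.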

Assay [8] in a line: Tanguay_ZF_120hpf_EYE_legacy: (Legacy) Oregon State University Tanguay Lab 120 Hour Post-fertilization zebrafish Assay for Eye Malformation (AID 2283636).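 Also: binary presence or absence of eye malformation scored by brightfield in 120 hpf larvae.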 An outline of the steps: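 Binary brightfield scoring of eye defects at 120 hpf after static exposure from 6 hpf of single pronase-dechorionated wild-type embryos (28C, 0.64% DMSO). Non-mortality endpoints omitted where embryos died; fit vs DMSO.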

The nature of assay [9]: Tanguay_ZF_120hpf_SNOU_legacy: (Legacy) Oregon State University Tanguay Lab 120 Hour Post-fertilization zebrafish Assay for Snout Malformation (AID 2283637). An outline of the steps: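 Binary snout-malformation call at 120 hpf in wild-type 5D embryos, chorion removed by pronase, under static exposure from 6 hpf at 28C (0.64% DMSO). Embryos dying by 24 or 120 hpf excluded.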

Assay [10] can be described thus: Tanguay_ZF_120hpf_JAW_legacy: (Legacy) Oregon State University Tanguay Lab 120 Hour Post-fertilization zebrafish Assay for Jaw Malformation (AID 2283638).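 As to AC50: active means more embryos with jaw malformation than DMSO controls.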 An outline of the steps:
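Binary jaw-malformation call at 120 hpf by brightfield microscopy. Embryos (Tropical 5D strain, chorion removed at 4 hpf) were dosed statically at 6 hpf, one per well, at 28C with 0.64% DMSO. Embryos that died were not scored.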

Cellular tumor antigen p53 (Homo sapiens), sequence (P04637 whole entry, looked up): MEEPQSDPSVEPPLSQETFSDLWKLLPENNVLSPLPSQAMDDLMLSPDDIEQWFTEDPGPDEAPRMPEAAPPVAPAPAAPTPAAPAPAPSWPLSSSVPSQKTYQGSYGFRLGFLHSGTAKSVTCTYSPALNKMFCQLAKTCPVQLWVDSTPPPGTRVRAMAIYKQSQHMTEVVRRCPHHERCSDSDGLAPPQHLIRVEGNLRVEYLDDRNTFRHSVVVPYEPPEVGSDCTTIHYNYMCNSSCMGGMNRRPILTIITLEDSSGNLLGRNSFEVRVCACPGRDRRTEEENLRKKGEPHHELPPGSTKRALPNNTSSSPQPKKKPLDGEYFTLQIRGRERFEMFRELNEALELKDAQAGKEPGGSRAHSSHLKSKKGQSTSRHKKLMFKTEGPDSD

By AC50 is commonly meant the midpoint of the concentration-response curve, whichever way the signal moves. `COc1ccc(S(=O)(=O)N2C(=O)[C@@](c3ccccc3OC)(N3C[C@H](O)C[C@H]3C(=O)N(C)C)c3cc(Cl)ccc32)c(OC)c1`: the AC50 in assay [1] was 67.7 µM (active); in assay [2], 75 µM (active); in assay [3] it was 77.4 µM (active); in [4], 86.6 µM (active). Also, the result in assay [5], in [6], in assay [7], in [8], in assay [9] and in assay [10] was inactive.
With `COc1cc(C=O)ccc1O`, the call in assay [1], in assay [2], in assay [3], in assay [4] and in assay [5] was inactive. Moreover, the AC50 in assay [6] is 43.3 µM (active); in [8], 60.5 µM (active); in assay [9] it was 36.6 µM (active); in assay [10], 35.3 µM (active).
As to `NS(=O)(=O)c1cc2c(cc1Cl)NCNS2(=O)=O`, the molecule was called inactive in assay [1], in assay [2], in [3], in [4], in [5] and in assay [6]. Moreover, the call in assay [8], in assay [9] and in assay [10] was inactive.
As to `CCOC(=O)C(C)(C)Oc1ccc(Cl)cc1`, the outcome in assay [1], in [2], in assay [3], in [4], in [5] and in [6] was inactive. Further, the molecule was classed as inactive in [8]. Besides, the AC50 in assay [7] is 63.8 µM (active).
In the case of `c1cc(-c2ccncc2)ccn1`, the result in [1], in [2], in [3], in assay [4], in [5] and in [6] was inactive. For the same molecule, the outcome in assay [8], in assay [9] and in [10] was inactive.
On to `CC1=C(/C=C/C(C)=C/C=C/C(C)=C/CO)C(C)(C)CCC1`, for which the AC50 in assay [1] was 78.5 µM (active); in [2], 86.4 µM (active). For the same molecule, the outcome in [2], in [3], in assay [4], in [5], in assay [6] and in assay [7] was inactive. Also, the outcome in assay [8] and in assay [9] was inactive.
With `O=C(O)CCCCC(=O)O`, the outcome in assay [1], in assay [2], in [3], in [4], in assay [5] and in [6] was inactive. Moreover, the molecule was classed as inactive in [8], in assay [9] and in assay [10].
In the case of `Cc1oc(-c2ccccc2)nc1CCOc1cccc2c1ccn2CCC(=O)O`, the call in assay [1], in [2], in assay [3], in assay [4], in [5] and in [6] was inactive. For the same molecule, the call in [7], in [9] and in assay [10] was inactive.
As for `COc1cc(-c2nc(NC(=O)c3cc4cc(C)cc(C)c4n3CC(=O)O)sc2CCC2CCCCC2)c(OC)cc1Cl`, the AC50 in assay [1] is 2.1 µM (active); in [2] it was 9.04 µM (active); in assay [3], 3.51 µM (active); in assay [4], 3.39 µM (active). Moreover, the outcome in [5], in [6], in assay [8], in assay [9] and in assay [10] was inactive.
As for `CCNc1cccc(C)c1`, the outcome in [1], in [2], in assay [3], in [4], in [5] and in [6] was inactive. In addition, the molecule was classed as inactive in assay [8], in [9] and in assay [10].
Take `NCC1(Cc2noc(=O)[nH]2)CCCCC1`: the call in assay [1], in assay [2], in [4], in assay [5], in assay [6] and in assay [7] was inactive. Besides, the outcome in assay [8], in [9] and in [10] was inactive.
On to `C[C@]12C=CC(=O)C=C1CC[C@@H]1[C@@H]2C(=O)C[C@@]2(C)[C@H]1CC[C@]2(O)C(=O)CO`, for which the call in assay [1], in assay [2], in assay [3], in assay [5], in [6] and in assay [8] was inactive. Moreover, the molecule was called inactive in assay [9] and in assay [10].
Turning to `Nc1ccc(S(=O)(=O)c2ccc(N)cc2)cc1`, the call in assay [1], in assay [2], in assay [3], in assay [5], in assay [7] and in assay [8] was inactive. In addition, the molecule was called inactive in assay [9] and in [10].
`Cc1ccc2ncccc2c1`: the result in assay [1], in assay [2], in assay [3], in [5], in assay [6] and in assay [8] was inactive. For the same molecule, the molecule was classed as inactive in [9] and in [10].
For `CNC(=O)[C@H]1O[C@@H](n2cnc3c(NCc4cc(Cl)ccc4OCc4cc(C)no4)ncnc32)[C@H](O)[C@@H]1N`, the molecule was called inactive in assay [1], in assay [2], in assay [3], in assay [4], in [5] and in assay [6]. The call in [9] and in assay [10] was inactive.
Regarding `CN1CCCC1=O`, the outcome in assay [1], in [2], in assay [3], in assay [4], in assay [5] and in assay [6] was inactive. Further, the call in [8] and in [10] was inactive.
In the case of `COC(=O)c1ccc(O)cc1`, the molecule was called inactive in assay [1], in [2], in assay [3], in assay [5], in assay [6] and in assay [8]. The molecule was classed as inactive in [9] and in assay [10].
For the molecule `COc1cc(S(=O)(=O)O)c(C)cc1N=Nc1c(O)ccc2cc(S(=O)(=O)O)ccc12`, the result in [1], in assay [2], in assay [4], in assay [5], in assay [6] and in assay [8] was inactive. Further, the call in assay [9] and in [10] was inactive.
Regarding `Oc1ccc2c(c1)OC[C@@H](N1CCC(O)(c3ccc(F)cc3)CC1)[C@H]2O`, the call in [1], in assay [2], in assay [5], in [6], in assay [8] and in assay [9] was inactive. For the same molecule, the molecule was called inactive in assay [10].
With `O=C(N[C@@H](Cc1ccccc1)[C@@H](O)C(=O)N1C[C@@H](O)[C@@H](O)C1)c1cc2cc(Cl)ccc2[nH]1`, the AC50 in assay [1] is 71 µM (active). Further, the result in assay [2], in assay [3], in assay [5], in [6], in [8] and in assay [9] was inactive. In assay [10], the molecule was classed as inactive.
